Measured values as given in the supplement of paper PMC8728848.
Many of the other results were omitted from the sample, so the strongest signals are more common in it than they were.

Key:
Experiment in all cases: glycan array binding signal (z-score within array); higher = stronger binding
Conditions in all cases: glycan notation: IUPAC condensed, linker removed
[1] = molecular target: Kdn(a2-3)Gal(b1-4)GlcNAc
Procedure, shortened: (§1)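 Glycan array data came from 3228 arrays in the Consortium for Functional Glycomics database, and only arrays with an available protein sequence were kept. Glycan names were put into IUPAC-condensed notation, and columns mapping to the same glycan were averaged. The binding signal is a within-array Z-score, averaged across arrays of one protein sequence run at different concentrations or buffers and across linkers. A negative Z-score can be read as non-binding.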

[2] = molecular target: Kdn(a2-3)Gal(b1-4)[Fuc(a1-3)]GlcNAc
Procedure, shortened: as §1

[3] = molecular target: Man(a1-2)Man(a1-2)Man(a1-3)Man
Procedure, shortened: as §1

[4] = molecular target: Man(a1-3)[Man(a1-6)]Man(b1-4)GlcNAc(b1-4)[Fuc(a1-6)]GlcNAc
Procedure, shortened: as §1

[5] = molecular target: Neu5Ac(a2-3)Gal
Procedure, shortened: as §1

[6] = molecular target: Neu5Ac(a2-3)Gal(b1-4)GlcNAc(b1-2)[Neu5Ac(a2-3)Gal(b1-4)GlcNAc(b1-6)]Man(a1-6)[Neu5Ac(a2-3)Gal(b1-4)GlcNAc(b1-2)Man(a1-3)]Man(b1-4)GlcNAc(b1-4)GlcNAc
Procedure, shortened: as §1

[7] = molecular target: Neu5Ac(a2-3)Gal(b1-4)GlcNAc(b1-3)Gal(b1-4)GlcNAc
Procedure, shortened: as §1

[8] = molecular target: Neu5Ac(a2-3)Gal(b1-4)GlcNAc(b1-3)Gal(b1-4)GlcNAc(b1-2)Man(a1-3)[Neu5Ac(a2-3)Gal(b1-4)GlcNAc(b1-3)Gal(b1-4)GlcNAc(b1-2)Man(a1-6)]Man(b1-4)GlcNAc(b1-4)GlcNAc
Procedure, shortened: as §1

[9] = molecular target: Neu5Ac(a2-3)Gal(b1-4)[Fuc(a1-3)]GlcNAc(b1-2)Man
Procedure, shortened: as §1

[10] = molecular target: Neu5Ac(a2-3)GalNAc
Procedure, shortened: as §1

[11] = molecular target: Neu5Ac(a2-6)Gal(b1-4)GlcNAc
Procedure, shortened: as §1

[12] = molecular target: Neu5Ac(a2-6)Gal(b1-4)GlcNAc(b1-2)Man(a1-6)Man(b1-4)GlcNAc(b1-4)GlcNAc
Procedure, shortened: as §1

[13] = molecular target: Neu5Ac(a2-6)Gal(b1-4)GlcNAc(b1-2)Man(a1-6)[Man(a1-3)]Man(b1-4)GlcNAc(b1-4)GlcNAc
Procedure, shortened: as §1

[14] = molecular target: Neu5Ac(a2-6)Gal(b1-4)GlcNAc(b1-3)Gal(b1-4)[Fuc(a1-3)]GlcNAc(b1-3)Gal(b1-4)[Fuc(a1-3)]GlcNAc
Procedure, shortened: as §1

[15] = molecular target: Neu5Ac(a2-8)Neu5Ac(a2-8)Neu5Ac
Procedure, shortened: as §1

[16] = molecular target: Neu5Ac9Ac(a2-3)Gal(b1-3)GlcNAc
Procedure, shortened: as §1

[17] = molecular target: Neu5Ac9Ac(a2-6)Gal(b1-4)GlcNAc
Procedure, shortened: as §1

[18] = molecular target: Neu5Gc(a2-3)Gal(b1-4)Glc
Procedure, shortened: as §1

B1: FliD (Clostridium difficile) (protein)
chain: MSSISPVRVTGLSGNFDMEGIIEASMIRDKEKVNKAKQDQQIVKWKQEIYRDIIKESKNLYDKYLNGDSPNSITNKKAYSATRITSSDESIIVAKGSAGAEKINYQFAVSQMAEPAKVTIKLNSSDPIVQQFPPNASGASSLNIGGVNIPISEQDTTSTIVSKINSLCADNDIRASYSEMTGELIISRKQTGSSSDIDLKVIGNDSLAGQIASDNGITFTTDASGTKSAVVYGKNLEADVTDDQGRVTHISKEQNSFKIDNIDYNVNSKGSAKLVSVTDTEEATKNMKAFVDDYNALMDKVYGLVTTKKSKDYPPLTDEQKDDMTTEEIEKWEKKAKEGILRNDDELRAFVEDIQSMFFGDADTIIALRKLGISEHENYNKKGQISFNADTFSKALIDDSDKVYKALAGYSSNYDDKGMFEKLKKIVFEYSGSSASKLTKKAGMENSSSASQNVYSKQIAEQERNISRLVEKMNDKEKRLYAKYSALESLLNKYSSQMNYFSQAQGN
glycan array binding signal (z-score) [1]: -0.204
glycan array binding signal (z-score) [2]: 0.919
glycan array binding signal (z-score) [3]: -0.247
glycan array binding signal (z-score) [4]: -0.274
glycan array binding signal (z-score) [5]: -0.168
glycan array binding signal (z-score) [6]: -0.056
glycan array binding signal (z-score) [7]: -0.084
glycan array binding signal (z-score) [8]: -0.025
glycan array binding signal (z-score) [9]: -0.222
glycan array binding signal (z-score) [10]: 1.09
glycan array binding signal (z-score) [11]: -0.197
glycan array binding signal (z-score) [12]: -0.179
glycan array binding signal (z-score) [13]: -0.197
glycan array binding signal (z-score) [14]: -0.193
glycan array binding signal (z-score) [15]: -0.239
glycan array binding signal (z-score) [16]: 0.957
glycan array binding signal (z-score) [17]: -0.19
glycan array binding signal (z-score) [18]: -0.194
